PubChem BioAssay (NCI)
About 83,000 compounds went through this panel and 20% of them were active in at least one assay; those are over-represented in the sample as a whole.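 Method: cells in 96-well plates; compound added at one concentration; 48 h incubation; percent growth measured; values under 10 scored active.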 Activity calls are given as the source filed them.

Key:
Test in all cases: NCI-60 one-dose screen, 48 h (100 = growth as untreated, 0 = no growth, -100 = all killed)
Details in all cases: 10 µM unless noted
HCT-15 colon = system: HCT-15 colon
HT29 colon = system: HT29 colon
SNB-75 CNS = system: SNB-75 CNS
SNB-19 CNS = system: SNB-19 CNS
U251 CNS = system: U251 CNS
SK-MEL-5 melanoma = system: SK-MEL-5 melanoma
UACC-62 melanoma = system: UACC-62 melanoma
LOX IMVI melanoma = system: LOX IMVI melanoma
SK-MEL-28 melanoma = system: SK-MEL-28 melanoma
SK-MEL-2 melanoma = system: SK-MEL-2 melanoma
EKVX NSCLC = system: EKVX NSCLC
SN12C renal = system: SN12C renal
UO-31 renal = system: UO-31 renal
ACHN renal = system: ACHN renal
CAKI-1 renal = system: CAKI-1 renal
A498 renal = system: A498 renal
CCRF-CEM leukemia = system: CCRF-CEM leukemia
MOLT-4 leukemia = system: MOLT-4 leukemia
TK-10 renal = system: TK-10 renal

Measured: growth

C=C1c2nc3ccccc3n2C=C(c2cccc(Cl)c2)N1Cc1ccc(OC)cc1
active: SK-MEL-5 melanoma -31.1% | EKVX NSCLC 8.8% | UO-31 renal 9.79% | CAKI-1 renal 3.02% | MOLT-4 leukemia 8.13%
inactive: HCT-15 colon 25.7% | HT29 colon 99.1% | SNB-75 CNS 16.5% | SNB-19 CNS 20.4% | U251 CNS 18.4% | UACC-62 melanoma 44.7% | LOX IMVI melanoma 37.2% | SK-MEL-28 melanoma 67.7% | SK-MEL-2 melanoma 28.2% | SN12C renal 37% | ACHN renal 49.2% | A498 renal 91.7% | CCRF-CEM leukemia 47.2%

CCN(CC)c1ccc(-c2cc(-c3cc(OC)c(OC)c(OC)c3)nc(N3CCOCC3)c2C#N)cc1
inactive: HCT-15 colon 10.7% | SNB-75 CNS 29.8% | SNB-19 CNS 79% | U251 CNS 36.7% | SK-MEL-28 melanoma 21.8% | EKVX NSCLC 36.3% | SN12C renal 36.4% | TK-10 renal 49.4% | ACHN renal 19.5% | A498 renal 34.5% | MOLT-4 leukemia 18.8%
active: HT29 colon 2.21% | SK-MEL-5 melanoma -83.3% | UACC-62 melanoma -58% | LOX IMVI melanoma -77.3% | UO-31 renal 5.65% | CAKI-1 renal 1.28%

Cc1ccccc1COc1ccc(-c2onc(C)c2-c2ccc(Cl)cc2)cc1
inactive: HCT-15 colon 37.6% | HT29 colon 16.9% | SNB-75 CNS 52.9% | SNB-19 CNS 55.5% | U251 CNS 41.3% | SK-MEL-5 melanoma 73.4% | UACC-62 melanoma 48.5% | LOX IMVI melanoma 68% | SK-MEL-28 melanoma 70.5% | EKVX NSCLC 75.1% | SN12C renal 68.3% | UO-31 renal 72.4% | TK-10 renal 84.3% | ACHN renal 67% | CAKI-1 renal 48.7% | A498 renal 38.6% | CCRF-CEM leukemia 38.2% | MOLT-4 leukemia 32.8%

COc1ccc(C(=O)COc2ccc(/C=C3\Oc4ccc(OC)cc4C3=O)cc2)cc1
inactive: HCT-15 colon 102% | HT29 colon 110% | SNB-75 CNS 101% | SNB-19 CNS 92.7% | U251 CNS 93% | SK-MEL-5 melanoma 97.5% | UACC-62 melanoma 90.1% | LOX IMVI melanoma 77.3% | SK-MEL-28 melanoma 137% | SK-MEL-2 melanoma 86.4% | EKVX NSCLC 99.4% | SN12C renal 101% | ACHN renal 105% | CAKI-1 renal 98.3% | A498 renal 98.9% | CCRF-CEM leukemia 72.6% | MOLT-4 leukemia 83.6%

O=C(CN1C(=O)/C(=C/c2ccc(Cl)cc2)SC1=S)NCCCN1CCOCC1
inactive: HCT-15 colon 93.1% | HT29 colon 114% | SNB-75 CNS 92.8% | SNB-19 CNS 97.9% | U251 CNS 98.4% | SK-MEL-5 melanoma 95.7% | UACC-62 melanoma 97% | SK-MEL-28 melanoma 101% | SK-MEL-2 melanoma 111% | EKVX NSCLC 90.7% | SN12C renal 94.7% | UO-31 renal 83.2% | TK-10 renal 117% | ACHN renal 94.6% | CAKI-1 renal 89.4% | A498 renal 104% | CCRF-CEM leukemia 105% | MOLT-4 leukemia 102%

COc1ccc(-c2nc3cc(C(=O)Nc4cc(OC)c(OC)c(OC)c4)ccc3n2C2CCCCC2)cc1
inactive: HCT-15 colon 80.2% | HT29 colon 102% | SNB-75 CNS 82% | SNB-19 CNS 98.1% | U251 CNS 96.6% | SK-MEL-5 melanoma 77.8% | UACC-62 melanoma 80.2% | SK-MEL-28 melanoma 97% | SK-MEL-2 melanoma 95.6% | EKVX NSCLC 91.8% | SN12C renal 91.7% | UO-31 renal 78.7% | TK-10 renal 111% | ACHN renal 93.2% | CAKI-1 renal 97.4% | A498 renal 113% | CCRF-CEM leukemia 94.3% | MOLT-4 leukemia 83.1%

COc1cc(C2CC(=O)c3ccccc3N2)cc(OC)c1OC (stereo not drawn)
inactive: HCT-15 colon 102% | HT29 colon 77.8% | SNB-75 CNS 94.7% | SNB-19 CNS 97.1% | U251 CNS 88.5% | SK-MEL-5 melanoma 99.5% | UACC-62 melanoma 94.1% | LOX IMVI melanoma 104% | SK-MEL-28 melanoma 107% | EKVX NSCLC 103% | SN12C renal 92% | UO-31 renal 92.4% | TK-10 renal 105% | ACHN renal 102% | CAKI-1 renal 93.4% | A498 renal 83.7% | MOLT-4 leukemia 97%

O=C1/C(=C/C(Cl)=C/c2ccccc2)SC(=S)N1CCc1ccc(O)cc1
inactive: SNB-75 CNS 17.3% | SK-MEL-2 melanoma 12.8% | EKVX NSCLC 11% | TK-10 renal 16.8%
active: HCT-15 colon 2.94% | HT29 colon 1.54% | SNB-19 CNS 6.88% | U251 CNS -58.3% | SK-MEL-5 melanoma -47.6% | UACC-62 melanoma -24.7% | SK-MEL-28 melanoma -26% | SN12C renal 6.85% | UO-31 renal -84.5% | ACHN renal -73.4% | CAKI-1 renal -15.7% | A498 renal -0.593% | CCRF-CEM leukemia 9.68% | MOLT-4 leukemia 9.33%

C=C(C)C(=O)Nc1ccc(NC(C)C)cc1
inactive: HCT-15 colon 125% | HT29 colon 114% | SNB-75 CNS 102% | SNB-19 CNS 105% | U251 CNS 123% | SK-MEL-5 melanoma 134% | UACC-62 melanoma 118% | LOX IMVI melanoma 114% | SK-MEL-28 melanoma 119% | SK-MEL-2 melanoma 53.5% | EKVX NSCLC 115% | SN12C renal 121% | UO-31 renal 100% | TK-10 renal 138% | ACHN renal 125% | A498 renal 101% | MOLT-4 leukemia 128%

O=C(Nc1ccccc1Cl)c1ccc(NC2=C(Cl)C(=O)N(C3CCCCC3)C2=O)cc1
inactive: HCT-15 colon 46.5% [30 µM] | HT29 colon 37.4% [30 µM] | SNB-75 CNS 38.8% [30 µM] | SNB-19 CNS 62.1% [30 µM] | U251 CNS 34.1% [30 µM] | SK-MEL-5 melanoma 54.4% [30 µM] | UACC-62 melanoma 66.2% [30 µM] | LOX IMVI melanoma 23.7% [30 µM] | SK-MEL-28 melanoma 56.1% [30 µM] | EKVX NSCLC 98.5% [30 µM] | SN12C renal 97.6% [30 µM] | UO-31 renal 75.8% [30 µM] | TK-10 renal 88.5% [30 µM] | ACHN renal 78.9% [30 µM] | CAKI-1 renal 20.5% [30 µM] | A498 renal 123% [30 µM] | CCRF-CEM leukemia 39.6% [30 µM] | MOLT-4 leukemia 40.8% [30 µM]

CCCCn1cnc2c(Sc3c([N+](=O)[O-])ncn3C)nc(N)nc21
inactive: HCT-15 colon 91.6% | HT29 colon 99.7% | SNB-75 CNS 84.3% | SNB-19 CNS 96.3% | U251 CNS 101% | SK-MEL-5 melanoma 103% | UACC-62 melanoma 88.9% | LOX IMVI melanoma 107% | SK-MEL-28 melanoma 98.8% | SK-MEL-2 melanoma 112% | SN12C renal 97.6% | UO-31 renal 69.1% | TK-10 renal 102% | ACHN renal 99.8% | CCRF-CEM leukemia 86.9% | MOLT-4 leukemia 49.5%

Fc1ccc(CNc2cccc3[nH]c(C(F)(F)F)nc23)cc1
inactive: HCT-15 colon 98.3% | HT29 colon 104% | SNB-75 CNS 73.9% | SNB-19 CNS 79.2% | U251 CNS 80.7% | SK-MEL-5 melanoma 96.1% | UACC-62 melanoma 79.6% | LOX IMVI melanoma 99.4% | SK-MEL-28 melanoma 89% | SN12C renal 72.4% | UO-31 renal 84.8% | TK-10 renal 102% | ACHN renal 96.2% | CAKI-1 renal 81.2% | A498 renal 39.7% | CCRF-CEM leukemia 52.4% | MOLT-4 leukemia 41.7%

Nc1ccn(-c2ccc(Br)cc2)c(=O)n1
inactive: HCT-15 colon 119% | HT29 colon 125% | SNB-75 CNS 76.7% | SNB-19 CNS 140% | U251 CNS 104% | SK-MEL-5 melanoma 119% | UACC-62 melanoma 106% | LOX IMVI melanoma 105% | SK-MEL-28 melanoma 137% | SK-MEL-2 melanoma 87.9% | EKVX NSCLC 95.8% | SN12C renal 115% | TK-10 renal 113% | ACHN renal 111% | CAKI-1 renal 87.2% | A498 renal 99.5% | MOLT-4 leukemia 107%
active: CCRF-CEM leukemia -23.5%

C=CCSSC1N=CNc2nc[nH]c21 (stereo not drawn)
active: LOX IMVI melanoma 7.74% | CAKI-1 renal 9.26%
inactive: HCT-15 colon 52.7% | HT29 colon 50.1% | SNB-75 CNS 46.9% | SNB-19 CNS 89.1% | U251 CNS 70.2% | SK-MEL-5 melanoma 60.7% | UACC-62 melanoma 16.8% | SK-MEL-28 melanoma 114% | EKVX NSCLC 93.8% | SN12C renal 72.9% | UO-31 renal 35.7% | TK-10 renal 29.5% | ACHN renal 42.6% | A498 renal 50.1% | MOLT-4 leukemia 34.9%

O=C(COc1cccc(/C=C2\COc3ccccc3C2=O)c1)Nc1nccs1
inactive: SNB-75 CNS 77.3% | SNB-19 CNS 73.5% | U251 CNS 22.6% | SK-MEL-5 melanoma 52.3% | UACC-62 melanoma 78.2% | SK-MEL-2 melanoma 65% | EKVX NSCLC 72.2% | SN12C renal 78.4% | UO-31 renal 67.3% | ACHN renal 88.2% | CAKI-1 renal 83.5% | A498 renal 102%
active: HCT-15 colon -17.9% | HT29 colon -28.7% | LOX IMVI melanoma -96.8% | SK-MEL-28 melanoma -68.3% | CCRF-CEM leukemia -58.5% | MOLT-4 leukemia -48.4%

C#CCOc1ccc2ncnc(N3CCN(C(=O)CCl)CC3)c2c1
inactive: HCT-15 colon 58.8% [8.25 µM] | HT29 colon 71.7% [8.25 µM] | SNB-75 CNS 101% [8.25 µM] | SNB-19 CNS 95.9% [8.25 µM] | U251 CNS 91.2% [8.25 µM] | SK-MEL-5 melanoma 57.7% [8.25 µM] | UACC-62 melanoma 68.2% [8.25 µM] | SK-MEL-28 melanoma 98.4% [8.25 µM] | SK-MEL-2 melanoma 87.6% [8.25 µM] | EKVX NSCLC 96.7% [8.25 µM] | SN12C renal 40.7% [8.25 µM] | UO-31 renal 75.5% [8.25 µM] | TK-10 renal 99.1% [8.25 µM] | CAKI-1 renal 109% [8.25 µM] | A498 renal 110% [8.25 µM] | CCRF-CEM leukemia 10.7% [8.25 µM] | MOLT-4 leukemia 67.1% [8.25 µM]
active: ACHN renal -54.7% [8.25 µM]

CN(C)CCCNc1c2ccccc2nc2ccccc12
inactive: HCT-15 colon 94.1% | HT29 colon 82.8% | SNB-75 CNS 66.9% | SNB-19 CNS 90.5% | U251 CNS 77.1% | SK-MEL-5 melanoma 93.2% | UACC-62 melanoma 105% | LOX IMVI melanoma 96.3% | SK-MEL-28 melanoma 103% | SK-MEL-2 melanoma 99.9% | SN12C renal 95.8% | UO-31 renal 103% | TK-10 renal 81.6% | ACHN renal 100% | CAKI-1 renal 106% | A498 renal 102% | CCRF-CEM leukemia 86.9% | MOLT-4 leukemia 83.3%
